Assay outcomes deposited in PubChem BioAssay by National Center for Advancing Translational Sciences (NCATS).
The entries come from a sample that favours hits as a whole.
TbPYK inhibitor: qHTS of Trypanosoma Brucei Inhibitors | AID 624173, 2012 | 0.12% of 410,000 active | pyruvate kinase (Trypanosoma brucei), Q57TT1 | TbPYK enzyme, Kinase-Glo Plus ATP luminescence, 45 min | Potency, µM (highest dose often 76.8 µM), hits mostly inhibitors; further: nearly all actives have a fitted effect of over 50% in size
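Activity of T. brucei pyruvate kinase was followed by Kinase-Glo Plus luminescence after the enzyme reacted 45 min at room temperature with 130 uM ADP (final) and substrate. Test compounds were added before ADP at multiple concentrations.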
Cycloheximide cs: Cycloheximide Counterscreen for Small Molecule Inhibitors of Shiga Toxin. 12% of 300,000 active. AID 2314, 2010. max response, %. cell reporter, cycloheximide protein synthesis inhibition counterscreen; in the data active means max response mostly above about 13%, no sharp cut-off; inactive means mostly below about 14%; further: read at 38.3 µM for the half of the compounds with a filed dose
Sm TGR inh: qHTS Assay for the Inhibitors of Schistosoma Mansoni Peroxiredoxins | Schistosoma mansoni thioredoxin glutathione reductase (TGR), Q962Y6 | purified TGR, DTNB reduction, TNB absorbance 405 nm | Potency, µM (titrated, usually from 114 µM), usual class: inhibitors | 3% of 360,000 active; further: nearly all actives have a fitted effect of over 60% in size
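First, TGR (20 nM dispensed) and NADPH were mixed with compound. Second, a 15 min room-temperature incubation followed. Third, further NADPH and then DTNB were added to start the reaction. Finally, TNB absorbance was monitored kinetically.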
Shiga toxin inh: A qHTS for Small Molecule Inhibitors of Shiga Toxin; Vero cells, Shiga toxin protein synthesis inhibition reporter; inhibition, % at 38.7 µM; 9.2% of 290,000 active; AID 2315, 2010; in the data active means inhibition mostly above about 28%, no sharp cut-off; inactive means mostly below about 43%
FBPA Giardia inh: qHTS Assay for Inhibitors of Fructose-1,6-bisphosphate Aldolase from Giardia Lamblia | A8B2U2 | purified Giardia FBPA | Potency, µM (series often up to 59.6 µM), actives largely listed as inhibitors | 0.71% of 290,000 active | AID 2451, 2010; further: nearly all actives have a fitted effect of over 55% in size
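40 nM FBPA preincubated 10 min at RT with compound (up to 57.5 uM final), then substrate plus GAPDH/TPI/NAD/arsenate coupling and diaphorase/resazurin added. Fluorescence read after 20 min at RT, 525/598 nm.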
LmPK inh: qHTS Assay for Inhibitors of Leishmania Mexicana Pyruvate Kinase (LmPK) | Q27686 | purified LmPK, Kinase-Glo ATP luminescence, 1 h | Potency, µM (top dose mostly 57.5 µM), most hits filed as inhibitors | 0.37% of 290,000 active | AID 1721, 2009
Target sequence (Q27686 whole entry, looked up): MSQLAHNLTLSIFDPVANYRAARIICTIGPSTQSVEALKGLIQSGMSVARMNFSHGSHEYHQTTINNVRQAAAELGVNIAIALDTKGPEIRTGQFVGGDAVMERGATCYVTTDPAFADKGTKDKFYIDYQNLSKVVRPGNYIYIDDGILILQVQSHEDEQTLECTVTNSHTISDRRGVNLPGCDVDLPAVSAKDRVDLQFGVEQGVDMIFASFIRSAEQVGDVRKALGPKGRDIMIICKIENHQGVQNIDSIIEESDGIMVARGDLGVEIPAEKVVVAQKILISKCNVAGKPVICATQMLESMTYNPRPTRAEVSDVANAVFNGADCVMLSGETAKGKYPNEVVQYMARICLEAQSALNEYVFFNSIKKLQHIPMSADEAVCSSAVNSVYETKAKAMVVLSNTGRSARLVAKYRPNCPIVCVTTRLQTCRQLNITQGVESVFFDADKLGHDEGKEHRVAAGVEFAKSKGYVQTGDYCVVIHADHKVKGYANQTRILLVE
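0.1 nM LmPK, 0.5 mM PEP, 0.1 mM ADP; 50 mM imidazole pH 7.2, 7 mM MgCl2, 50 mM KCl; 1 h RT. Kinase-Glo luminescence readout, normalized to no-enzyme (full inhibition) and uninhibited wells.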
A number is an active result; – = inactive; ? = inconclusive; · = no result shown; [ ] = dose if it differs, or a comment. Unless noted, the call rests on the fitted dose curve; in most records, active means well fitted curve in the direction sought with a large enough effect; inconclusive means small, poorly fitted or top-dose-only effect, or another doubt; inactive means no such curve, though single readings can be large; an effect the other way counts as inactive or inconclusive.

SMILES	TbPYK inhibitor	Cycloheximide cs	Sm TGR inh	Shiga toxin inh	FBPA Giardia inh	LmPK inh
COc1ccc(CNC(=O)COC(=O)[C@H](Cc2ccccc2)NC(=O)c2cccs2)cc1	–	·	·	·	·	·
COc1ccccc1CNc1nc(C)c(C(C)=O)s1	–	43	–	61	–	–
Fc1ccc(NC(=S)Nc2nccs2)cc1	–	50	?	75	?	–
Cc1ccc(-c2cc3nc(-c4ccccc4)cc(C(F)(F)F)n3n2)cc1	–	·	–	·	·	·
Cc1ccc(S(=O)(=O)N(CC(=O)NCCSCc2ccco2)c2ccc(F)cc2)cc1	·	–	13µM	–	–	–
CCCOc1ccc(F)cc1-c1cc(C(=O)NCc2cccc(C(F)(F)F)c2)[nH]n1	–	·	·	·	·	·
CCc1nnc(NC(=O)c2ccc(S(C)(=O)=O)cc2)s1	?	–	–	–	–	–
O=C(O)c1ccc(Nc2nc3c(s2)CCCC3)cc1	–	–	·	–	–	–
C=C[C@@H](C)N(Cc1ccc(OC)cc1)S(=O)(=O)N(Cc1ccccc1)[C@H](C=C)C(C)C	–	·	–	·	·	·
O=C(Nc1ccc(F)cc1)c1ccc2nsnc2c1	–	46	–	64	–	–
Cc1cc(C)n2nc(-c3ccc(F)cc3)cc2n1	–	·	·	·	·	·
COC(=O)N/N=C\c1c(C)[nH]n(-c2ccccc2)c1=O	–	–	–	–	?	–
CCOc1cccc2sc(N(Cc3cccnc3)C(=O)c3ccco3)nc12	–[15.4 µM]	·	–	·	·	·
CN(C)/C=C(\C#N)C(=O)Nc1ccc(O)cc1F	–	–	–	–	–	–
O=c1ccc(-c2ccc(S(=O)(=O)Nc3cccc(F)c3)o2)n[nH]1	–	–	?	–	–	–
CCOC(=O)c1[nH]c2ccc(OC)cc2c1NC(=O)c1ccccc1C(=O)O	–	35	–	64	–	–
O=C(NC1CCCCC1)C(c1cccs1)N(CCCN1CCOCC1)C(=O)c1ccc(-c2ccccc2)[nH]1 (configuration not stated)	–	19	–	56	–	–
CCOC(=O)c1[nH]c2ccc(OCC)cc2c1NC(=O)CN1CCN(c2ccccc2)CC1	–	28	–	–	–	–
COc1ccc(CCNC(=O)CN(c2ccccc2)S(=O)(=O)N(C)C)cc1	–	·	–	·	·	·
O=C(Nc1cccc(-n2cnnn2)c1)C1CCCN(Cc2cccc(C(F)(F)F)c2)C1 (configuration not stated)	–	–	–	–	·	–
COc1ccc(Cn2nnc(C(=O)Nc3ccc4c(c3)OCCO4)c2N)cc1Br	–	17	–	–	·	–
COc1ccc(C=O)cc1CSc1ccccn1	–	11	–	–	–	–
O=C(NCc1cccc(Cl)c1)c1ccc2c(c1)OCCO2	–	21.5	–	·	–	–
O=C1N=C(N2CCCC2)S/C1=C\c1ccccc1	–	–	–	–	–	–
COc1ccc(CCNC(=O)C(=O)NCC(c2cccnc2)N2CCN(c3ccccc3)CC2)cc1 (configuration not stated)	–	·	–	·	·	·
SMILES	TbPYK inhibitor	Cycloheximide cs	Sm TGR inh	Shiga toxin inh	FBPA Giardia inh	LmPK inh
CC(=O)N1CC(C)Sc2ccc(S(=O)(=O)NCCc3ccc(C)cc3)cc21 (configuration not stated)	–	–	–	–	·	–
CC(=O)Nc1ccc(N2C(=O)CSC2c2ccccc2)cc1 (configuration not stated)	–	–	–	–	–	–
OC(C1=CC(=Cc2ccncc2)c2ccccc21)c1ccncc1 (configuration not stated)	–	·	·	·	·	·
Cn1c(CCn2ccccc2=O)nc2cc(NC(=O)COc3ccccc3)ccc21	–	29.4	–	–	·	–
COc1ccc(OC)c(-n2c(-c3ccccc3)n[nH]c2=S)c1	11.2µM	–	–	–	–	2.24µM
O=c1cc(CO)occ1OCc1ccccc1	–	–	–	–	–	–
Cc1occc1C(=O)Nc1cccc2ccccc12	–	56	–	67	–	25µM
